Here are results for nine compounds from PubChem BioAssay (NCI).

Holding throughout (test): NCI-60 one-dose screen, 48 h (100 = growth as untreated, 0 = no growth, -100 = all killed)
Settings in all cases: 10 µM unless noted

Assay [1] has as its system SNB-75 CNS.
Assay [2] has as its system U251 CNS.
In assay [3] the test system is PC-3 prostate.
Assay [4] has as its system UACC-62 melanoma.
Assay [5] deals with SK-MEL-28 melanoma.
Assay [6] relates to SK-MEL-2 melanoma.
Assay [7] relates to EKVX NSCLC.
In assay [8] the test system is SN12C renal.
The subject of assay [9] is UO-31 renal.
Assay [10] deals with TK-10 renal.
Assay [11] has as its system ACHN renal.
In assay [12] the test system is CAKI-1 renal.
The test system of assay [13] is A498 renal.
Assay [14] concerns CCRF-CEM leukemia.
Assay [15] has as its system MOLT-4 leukemia.
Assay [16] relates to SNB-19 CNS.
The test system of assay [17] is SK-MEL-5 melanoma.
Assay [18] has as its system LOX IMVI melanoma.
In assay [19] the test system is HT29 colon.

Several values for one entry are separate records, joined by “and”; a condition that tells them apart may be missing. Equal values may be shown once. Compounds without any hit were thinned out: in the full panel of roughly 83,000, 20% have a hit.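 Values shown are percent growth following 48 h exposure of cells in 96-well plates to a single concentration of compound; below 10 was considered active.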 Activity calls are given as the source filed them.

For `N#CSCc1ccc(Cl)c(CSC#N)c1`, the growth was 25.4% (inactive) in assay [1]; 61% (inactive) in assay [2]; 25.5% (inactive) in assay [3]; 57.3% (inactive) in [4]; 68.6% (inactive) in [5]; 83.2% (inactive) in assay [6]. The growth in assay [7] is 75.1% (inactive); in [8] it was 33.1% (inactive); in [9] it was 24.6% (inactive); in assay [10] it was 59.5% (inactive); in assay [11], 32.5% (inactive); in [12] it was 22.5% (inactive). Further, the growth in assay [13] is 18% (inactive); in [14], 12% (inactive); in assay [15], 17.5% (inactive).

In the case of `CNc1ccc(N)cc1`, the growth in assay [1] is 67.3% (inactive); in assay [16], 104% (inactive); in [2], 117% (inactive); in assay [3] it was 96.4% (inactive); in assay [17] it was 101% (inactive); in assay [4], 89.3% (inactive). In addition, the growth is 104% (inactive) in assay [18]; 140% (inactive) in assay [5]; 120% (inactive) in assay [6]; 93.7% (inactive) in assay [7]; 110% (inactive) in [8]; 98.2% (inactive) in assay [9]. Besides, the growth in assay [10] was 130% (inactive); in assay [11], 92.8% (inactive); in assay [12], 91.4% (inactive); in assay [13] it was 120% (inactive); in assay [14] it was 87.6% (inactive); in [15], 97.6% (inactive).

For the compound `Cc1cc(N)c2ccccc2[n+]1CCCCCCCCCC[n+]1c(C)cc(N)c2ccccc21`, the growth in [19] is 2.09% (active) and -13.8% (active); in [1] it was 21.3% (inactive) and -8.96% (active); in assay [2] it was -51.1% (active) and 15.5% (inactive); in [3], 8% (active) and 14.1% (inactive); in assay [17], -57.8% (active) and -99.9% (active); in assay [4], -66.5% (active) and 1.93% (active). Moreover, the growth in assay [18] is -73% (active) and 37.4% (inactive); in assay [5], -26.4% (active); in assay [6], -23.7% (active) and -19.9% (active); in assay [7], 13.4% (inactive) and 1.53% (active); in [8], 5.16% (active) and 5.31% (active); in assay [9] it was 19.2% (inactive) and 65.3% (inactive). In addition, the growth in [10] was 21.1% (inactive) and 35.1% (inactive); in [11], 42.8% (inactive); in assay [12], 30.9% (inactive) and 69.6% (inactive); in assay [13], -7.94% (active); in assay [14], 6.34% (active) and 22% (inactive).

Take `NC1=CC(=O)c2ccccc2C1=O`: the growth is 94.7% (inactive) in assay [19]; 89.2% (inactive) in [1]; 96.3% (inactive) in assay [16]; 66.7% (inactive) in assay [2]; 22.9% (inactive) in [17]; 60.8% (inactive) in [4]. Further, the growth in [18] is 24.5% (inactive); in [5] it was 103% (inactive); in [6], 88.6% (inactive); in assay [7], 95% (inactive); in assay [9], 71.1% (inactive); in [10], 125% (inactive). Further, the growth is 79.9% (inactive) in assay [11], 91.9% (inactive) in [12], 85.4% (inactive) in assay [14] and 94.3% (inactive) in assay [15].

Regarding `Cc1ccc(N=C=C(c2ccccc2)c2ccccc2)cc1`, the growth was 78.1% (inactive) in assay [1]; 85.2% (inactive) in assay [16]; 81.5% (inactive) in assay [2]; 66.9% (inactive) in assay [3]; 89.3% (inactive) in [17]; 84.6% (inactive) in [4]. In addition, the growth in [18] was 5.05% (active); in assay [6], 97.5% (inactive); in [7], 90.6% (inactive); in assay [8] it was 79.2% (inactive); in [9] it was 80.3% (inactive); in assay [10], 112% (inactive). For the same compound, the growth in assay [11] is 102% (inactive); in assay [12], 81.6% (inactive); in assay [13] it was 126% (inactive); in [14], 1.63% (active); in assay [15] it was -1.03% (active).

As for `Cn1c2c(c3ccccc31)CCN1C[C@@H]3CCCC[C@H]3C[C@@H]21`, the growth in assay [19] is 1.8% (active); in assay [1] it was -21.7% (active); in [2], 19.8% (inactive); in assay [17], -16.1% (active); in assay [4], 18.4% (inactive); in assay [5], 31.1% (inactive). For the same compound, the growth is -2.5% (active) in assay [6]; 26.3% (inactive) in assay [7]; 32.7% (inactive) in [8]; 22.9% (inactive) in [9]; 32.2% (inactive) in assay [10]; 30.4% (inactive) in [11]. Further, the growth in [12] is 18.9% (inactive); in [13] it was -5.89% (active); in assay [14] it was 25.2% (inactive).

Regarding `Nc1nc(N)c2nc(CNc3ccc(C(=O)NC(CCC(=O)O)C(=O)O)cc3)cnc2n1` (configuration not stated), the growth was 64.3% (inactive) and 41.4% (inactive) in assay [1]; 51% (inactive) and 44.4% (inactive) in assay [16]; 37.9% (inactive) and 26.9% (inactive) in assay [2]; 43.3% (inactive) and 26.6% (inactive) in assay [3]; 24.6% (inactive) and 23.9% (inactive) in assay [17]; 25.3% (inactive) and 24.3% (inactive) in assay [4]. For the same compound, the growth was 67% (inactive) and 96.9% (inactive) in assay [5]; 60.1% (inactive) and 58.9% (inactive) in [6]; 72.9% (inactive) and 44.4% (inactive) in [7]; 13.6% (inactive) and 31.4% (inactive) in [9]; 54% (inactive) and 48.1% (inactive) in [10]; 19.4% (inactive) in assay [11]. Moreover, the growth in assay [12] is 25.9% (inactive) and 21.9% (inactive); in assay [13] it was 45.4% (inactive) and 85.7% (inactive); in assay [14] it was 22.6% (inactive) and 29.9% (inactive); in assay [15], 25.8% (inactive) and 31.5% (inactive).

On to `Cc1ccc2nc(-[n+]3cc4ccccc4cc3C)ccc2c1`, for which the growth in [19] was 14.5% (inactive); in [1] it was 34.5% (inactive); in [16], 27.2% (inactive); in [2], 22.6% (inactive); in assay [4], 30.7% (inactive); in assay [18], 46.6% (inactive). The growth in assay [5] is 43.1% (inactive); in assay [6] it was 39.5% (inactive); in assay [7] it was 62% (inactive); in [8], 13.2% (inactive); in assay [9], 88.8% (inactive); in [10], 81.9% (inactive). The growth in [11] is 103% (inactive); in [12] it was 103% (inactive); in assay [13], 52.5% (inactive); in assay [14] it was 40% (inactive); in assay [15], 44.7% (inactive).

For `CC1=CC(O)C2CC1C2(C)C` (configuration not stated), the growth is 88.2% (inactive) and 98.1% (inactive) in assay [19]; 84.6% (inactive) and 95.3% (inactive) in assay [1]; 103% (inactive) and 116% (inactive) in assay [16]; 100% (inactive) and 110% (inactive) in assay [2]; 94.9% (inactive) and 86.4% (inactive) in [3]; 103% (inactive) and 104% (inactive) in [17]. Besides, the growth in [4] is 101% (inactive) and 105% (inactive); in assay [5] it was 107% (inactive) and 115% (inactive); in assay [6], 92.8% (inactive); in assay [7], 97.7% (inactive) and 104% (inactive); in assay [9], 93.8% (inactive) and 73.6% (inactive); in assay [10], 102% (inactive) and 98.1% (inactive). Also, the growth in assay [11] was 103% (inactive) and 118% (inactive); in [12], 94.4% (inactive) and 85.8% (inactive); in assay [14], 106% (inactive) and 105% (inactive); in assay [15], 91.9% (inactive) and 93.3% (inactive).
